According to PubChem BioAssay (NCI):
Several values for one entry are separate records, joined by “and”; a condition that tells them apart may be missing. Equal entries are not always repeated. Compounds without any hit were thinned out: in the full panel of roughly 83,000, 20% have a hit.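 For each line, cells grew in 96-well plates with the test compound present at a single concentration for 48 hours.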 Unmarked numbers belong to inactive results. Activity calls are given as the source filed them. Rule for the calls: active = growth percent below 10; inactive = the rest.

System: MDA-MB-468 breast
Assay: NCI-60 one-dose screen, 48 h (100 = growth as untreated, 0 = no growth, -100 = all killed)
Conditions: 10 µM unless noted

Structure (SMILES)	growth
CN1CCN(CCCNC(=O)c2c3c(n4ccccc24)C(=O)c2ncccc2C3=O)CC1	-59.9% (active)
O=C(NCc1ccc(Cn2c(=O)sn(-c3ccccc3)c2=O)cc1)OCc1ccc2c(Br)cc(Br)c(O)c2n1	-67.5% (active)
O=C(Nc1ccc(N=Cc2ccccc2O)cc1)NC1C=c2ccccc2=CC1 (stereo not given)	87.1%
COc1ccc2c(c1)c(-c1nc(-c3cn(C)c4ncccc34)cs1)cn2CCO	-16.8% (active)
COc1c(N2CC3CCCNC3C2)c(F)cc2c(=O)c(C(=O)N/N=C/c3ccccc3)cn(C3CC3)c12 (stereo not given)	83.7%
O=S(Cc1ccccc1)/C(=C/NC(=S)Nc1ccccc1)c1ccccc1 (stereo not given)	108%
CC/C=C\C[C@H](O)C/C=C1/C(=O)C=C[C@@H]1C/C=C\CCCC(N)=O	-33.1% (active)
CCCCCCCCCC[C@@H](C)[C@@H]1CC(=O)N[C@H]([C@@H](C)O)C(=O)N[C@@H](C)C(=O)N[C@H](C)C(=O)N[C@@H](CCC(N)=O)C(=O)N[C@H](Cc2ccc(O)cc2)C(=O)N[C@@H](C(C)CC)C(=O)O1 (stereo not given in full)	2.46% (active)
C(=N/Nc1ncc(-c2cc3cc(-c4ccccc4)ccc3o2)s1)/c1cccs1	77.6%
CCCCCCC[C@@H](O)CC(=O)N[C@H](CCCCN)C(=O)N[C@H](Cc1c[nH]c2ccccc12)C(=O)NC(CCCCN)C(=O)N[C@H](CC(C)C)C(=O)N[C@H](Cc1ccccc1)C(=O)N[C@H](CCCCN)C(=O)N[C@H](CCCCN)C(=O)N[C@H](CC(C)C)C(=O)N1CCCC1C(=O)N[C@H](CCCCN)C(=O)N[C@H](Cc1ccccc1)C(=O)N[C@H](CC(C)C)C(=O)N[C@H](Cc1c[nH]cn1)C(=O)N[C@H](CC(C)C)C(=O)N[C@H](C)C(=O)N[C@H](CCCCN)C(=O)N[C@H](CCCCN)C(=O)N[C@H](Cc1ccccc1)C(=O)O (stereo not given in full)	-58.2% (active)
COc1cc2ncnc(Nc3ccc(F)c(Cl)c3)c2cc1OCC(=O)N1CCN(c2ccc(F)cc2)CC1	-7.58% (active)
Cc1nnc(NC/C=C/c2ccccc2)s1	106% and 92%
O=C(COC(=O)[C@H](C[Se][Se]C[C@H](NC(=O)c1ccc(Br)cc1F)C(=O)OCC(=O)c1ccc(F)cc1)NC(=O)c1ccc(Br)cc1F)c1ccc(F)cc1	-79.5% (active)
COCc1cc2c(cc1Br)OCO2	110%
NC(=O)c1cc(Cl)ccc1NC(=O)c1ccccc1-c1ccccc1	25.4%
CCn1c(=O)c(C(=O)NCCCO)c(O)c2ccccc21	112%
COc1ccc(CC(=O)Nc2nn3c(-c4cc(C(F)(F)F)cc(C(F)(F)F)c4)nnc3s2)cc1	48.4%
O=[N+]([O-])c1ccc2c(c1)Cc1cc(I)ccc1-2	105%
CCc1ccc2c(c1)N(CCO)C1=C(C(=O)OC1)C2c1cc(OC)c(OC)c(OC)c1 (stereo not given)	2.83% (active)
O=c1[nH]c2cc(Cl)ccc2n1C1CCN(c2ccc3nnc(Cl)n3n2)CC1	85.3%
COc1cc(/C=C/C(=O)N2CCN(C(=O)c3cc(OC)c(OC)c(OC)c3)CC2)ccc1OCCCOc1cc2c(cc1OC)C(=O)N1CCC[C@H]1C=N2	-34.6% (active)
CCOC(=O)C1=C(C)NC(C)=C(C(=O)OCC)C1(C)C	98.8%
COC(=O)c1ccc(C(C)C)cc1	110%
O=C(O)c1ccc(-n2cc(CNc3cccc(Cl)c3)c(-c3ccc(F)cc3)n2)cc1	109%
O=C1c2cccc(NCCN=Cc3cc(O)ccc3O)c2C(=O)c2c(NCCN=Cc3cc(O)ccc3O)cccc21	-85.8% (active)

Structure (SMILES)	growth
COc1cc2cc3c(=O)n4c(cc5cc(OC)ncc54)c(=O)n3c2cn1	102%
CCCCn1c(=O)c(/C=C/C(=O)/C=C/c2cc3ccccc3n(CCCC)c2=O)cc2ccccc21	-59.4% (active)
CN1CCN(c2ccc(Nc3ncc(Cl)c(NC[C@@H]4CCCO4)n3)cc2)CC1	30.7%
CCN1/C(=C/C(C)=C/c2sc3ccc4ccccc4c3[n+]2CC)Sc2ccc3ccccc3c21	-87.4% (active)
Nc1nc(SCc2cccnc2)c2ncn(C3OC(CO)C(O)C3O)c2n1 (stereo not given)	97.4%
CN1CCN(c2nc(NCCCCNc3ccnc4cc(Cl)ccc34)c3ccccc3n2)CC1	62.4%
COc1ccc2c(c1OC)C(=O)O[C@H]2[C@H]1c2c(cc3c(c2OC)OCO3)CCN1C	90.3%
CCc1ccc(-c2nnc(COc3ccc(-c4nc5cc(Cl)c(Cl)cc5[nH]4)cc3OC)o2)cc1	76.4%
CC[C@H](C)[C@@H](C(=O)OC)n1cc(CNC(=O)[C@@H](Cc2ccccc2)NC(=O)OCc2ccccc2)nn1	99%
O=C(c1c(F)ccc(NS(=O)(=O)N2CC[C@@H](F)C2)c1F)c1c[nH]c2ncc(-c3cnc(C4CC4)nc3)cc12	54.7%
N#C/C(=C\c1ccc(-c2ccc(Cl)cc2)o1)C(=O)Nc1ncc(Cc2ccc(Br)cc2)s1	25.7%
O=C(Nc1cc(Cl)cc2c1-c1ccc(Cl)cc1C2O)C(Cl)Cl (stereo not given)	-3.77% (active)
Clc1ccc(-c2nc(-c3ccco3)cn3ccnc23)cc1	-5.8% (active)
C#Cc1cccc(NC(=O)c2ccccc2NC(=O)CCl)c1	76.1% [8.25 µM]
Cc1ccccc1N1C(c2ccccc2)=NNC12C=CC(=O)c1c(O)cccc12 (stereo not given)	88%
COc1cc(C(=C2O[C@@H]([C@H]3COC(C)(C)O3)[C@H]3OC(C)(C)O[C@@H]23)c2cc(OC)c(OC)c(OC)c2)cc(OC)c1OC	106%
O=C(NC(CSSCC(NC(=O)OCc1ccccc1)C(=O)O)C(=O)O)OCc1ccccc1 (stereo not given)	84.5% and 102%
O=c1cc(N2CCOCC2)oc2c(-c3ccc4c(c3)OCCO4)csc12	-4.24% (active)
CCCCNc1ccc2c3c1cccc3c(=O)n1c3ccccc3nc21	-12.2% (active)
COc1cccc(-c2nn(-c3ccccc3)cc2-c2ccnc(NCCCNS(=O)(=O)c3ccc(Br)cc3)c2)c1	35.5%
COc1cc(-c2nc(NC(C)=O)sc2-c2ccnc(NCCNS(=O)(=O)c3ccccc3)n2)ccc1Cl	20.8%
CC(=O)Nc1ccc(O)c(C)c1	111%
COc1cc(C2CC(c3cccc(Nc4ccncc4)c3)=NN2C(C)=O)cc(OC)c1OC (stereo not given)	86.6%
CCCNNC(=O)c1ccc(CNC(=O)/C=C/c2ccccc2)cc1	54.5% [2.5 µM]
C#CCOc1cccc(/C(N)=N/C(N)=N/c2nc3ccccc3s2)c1	76.4%

Structure (SMILES)	growth
O=C(Nc1ccc(F)cc1F)c1cc(I)ccc1O	-1.05% (active)
Nc1nc(-c2cccnc2)nc2c1sc(=S)n2-c1ccccc1	103%
c1ccc2c(c1)oc1cc3sccc3nc12	102%
Cc1ccc(/C(N)=N/C(N)=N/c2nc3ccccc3s2)cc1	88.8%
O=C(O)CCC/C=C\C[C@H]1C=CC(=O)/C1=C/C[C@@H](O)CCc1cccc(C(F)(F)F)c1	-6.7% (active)
COc1ccc(/C=C/C(c2cc(OC)c(OC)c(OC)c2)n2cncn2)cc1 (stereo not given)	40.9%
COC(=O)[C@]12CC[C@@H](C)[C@H](C)[C@@H]1C1=CC[C@@H]3[C@@]4(C)C[C@@H](O)[C@H](O)[C@@](C)(CO)C4=CC[C@@]3(C)[C@]1(C)CC2	-66.4% (active)
N#Cc1c2ncccc2c2nnc3cc(Cl)c(Cl)cc3n12	21.7%
NC1(CO)COC(c2ccccc2)OC1 (stereo not given)	99.7%
O=C(Cn1nnc([N+](=O)[O-])n1)c1ccccc1	99.2%
COc1ccc(CN2c3ccccc3Sc3ccccc32)c(F)c1	2.44% (active)
Cc1ccc(-c2cc(-c3ccc(C)cc3)nc(NCCNc3ccnc4cc(Cl)ccc34)n2)cc1	-93.2% (active)
Cc1ccc(S(=O)(=O)Nc2nc3ccccc3nc2Nc2ccc3nsnc3c2)cc1	27.4% and 35.8%
Nc1nc2ccc(CNc3ccc(C(=O)NC(CC(=O)O)C(=O)O)cc3)cc2c(=O)[nH]1 (stereo not given)	81.6%
O=C(CCCCCCN1CC(=O)N2[C@H](c3ccc(Cl)cc3)c3[nH]c4ccccc4c3C[C@@H]2C1=O)NO	36.5%
CC(=O)Cc1cccnc1	97.1%
Cc1cc(Cl)nc(N(CCNc2ccnc3cc(Cl)ccc23)Cc2ccccn2)n1	3.86% (active)
CC1=C(CCC(C)NCc2ccc(OCCCN3CCCCC3)cc2)C(C)(C)CCC1 (stereo not given)	-92.7% (active)
CCOC(=O)c1c(C)[nH]c(C)c1C=O	99.1%
Cc1c(C(=O)NCCC(=O)NO)sc2ncnc(Nc3ccc(NC(=O)Nc4cccc(C(F)(F)F)c4)cc3)c12	97.2%
O=C(CSc1nc2ccccc2[nH]1)Nc1ccc(-c2nc3ccccc3s2)c(Cl)c1	26.5%
COc1ccc(/C=N/NC(=O)c2cccc3cc[nH]c23)cc1O	11.3%
COc1ccc(-c2nc3sccn3c2/C=C/C(=O)c2cc(OC)c(OC)c(OC)c2)cc1	53.6%
COc1cc(/C=C/C(=O)c2ccc(Cl)cc2)ccc1Oc1nc(NCCO)nc(N2CCOCC2)n1	91.5%
CC(=O)OC[C@]12CC[C@@H](/C(C)=N/O)[C@@H]1[C@H]1CC[C@@H]3[C@@]4(C)CCCNC(C)(C)[C@@H]4CC[C@@]3(C)[C@]1(C)CC2	54.1%
